Usually inhibition stands for the relative decrease from the control value, in per cent.

In ChEMBL document CHEMBL1961873, “Compounds: GSK PKIS; Assays: Nanosyn kinase panel” (2012) one finds inhibition data, which are given here for 6 compounds.

Experiment [1] addresses Calcium/calmodulin-dependent protein kinase type II subunit alpha (Homo sapiens) (UniProt Q9UQM7). The conditions noted are these: at 1 µM.
For experiment [2], the target named is Calcium/calmodulin-dependent protein kinase type II subunit delta (Homo sapiens) (UniProt Q13557). The conditions noted are these: at 0.1 µM.
Sequence of Calcium/calmodulin-dependent protein kinase type II subunit delta (Homo sapiens) (Q13557 whole entry): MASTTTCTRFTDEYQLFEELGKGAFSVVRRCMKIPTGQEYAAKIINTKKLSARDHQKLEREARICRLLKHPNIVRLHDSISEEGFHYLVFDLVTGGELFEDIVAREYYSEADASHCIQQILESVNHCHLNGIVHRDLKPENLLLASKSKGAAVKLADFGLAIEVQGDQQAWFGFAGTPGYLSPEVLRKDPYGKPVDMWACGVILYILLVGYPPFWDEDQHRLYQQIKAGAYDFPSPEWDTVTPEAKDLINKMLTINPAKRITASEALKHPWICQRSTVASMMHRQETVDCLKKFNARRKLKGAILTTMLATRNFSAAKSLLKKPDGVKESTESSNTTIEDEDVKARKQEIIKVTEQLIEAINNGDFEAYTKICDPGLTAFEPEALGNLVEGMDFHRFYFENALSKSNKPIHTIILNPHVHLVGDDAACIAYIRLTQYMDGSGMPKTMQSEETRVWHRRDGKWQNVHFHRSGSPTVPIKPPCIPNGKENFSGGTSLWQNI
Experiment [3] shares this target. The conditions noted are these: at 1 µM.
Experiment [4] deals with T1, Calcium/calmodulin-dependent protein kinase type IV (Homo sapiens) (UniProt Q16566).
T1 sequence (whole entry): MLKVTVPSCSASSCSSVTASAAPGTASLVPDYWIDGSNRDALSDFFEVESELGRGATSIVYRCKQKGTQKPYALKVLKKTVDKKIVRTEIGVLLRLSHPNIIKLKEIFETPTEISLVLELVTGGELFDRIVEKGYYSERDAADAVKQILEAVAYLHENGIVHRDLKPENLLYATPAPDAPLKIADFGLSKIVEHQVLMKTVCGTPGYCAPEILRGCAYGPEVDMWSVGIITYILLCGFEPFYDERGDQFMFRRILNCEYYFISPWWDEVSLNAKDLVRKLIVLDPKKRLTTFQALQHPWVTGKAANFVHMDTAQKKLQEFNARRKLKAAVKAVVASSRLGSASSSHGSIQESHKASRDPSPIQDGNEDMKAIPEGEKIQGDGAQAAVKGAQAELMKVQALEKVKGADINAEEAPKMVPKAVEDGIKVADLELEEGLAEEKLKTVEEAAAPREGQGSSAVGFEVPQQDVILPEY
As to conditions: at 0.1 µM.

Experiment [5] has as its target T1, Calcium/calmodulin-dependent protein kinase type IV (Homo sapiens). As to conditions: at 1 µM.
In experiment [6] the target is T2, Serine/threonine-protein kinase Chk1 (Homo sapiens) (UniProt O14757).
T2 sequence (whole entry): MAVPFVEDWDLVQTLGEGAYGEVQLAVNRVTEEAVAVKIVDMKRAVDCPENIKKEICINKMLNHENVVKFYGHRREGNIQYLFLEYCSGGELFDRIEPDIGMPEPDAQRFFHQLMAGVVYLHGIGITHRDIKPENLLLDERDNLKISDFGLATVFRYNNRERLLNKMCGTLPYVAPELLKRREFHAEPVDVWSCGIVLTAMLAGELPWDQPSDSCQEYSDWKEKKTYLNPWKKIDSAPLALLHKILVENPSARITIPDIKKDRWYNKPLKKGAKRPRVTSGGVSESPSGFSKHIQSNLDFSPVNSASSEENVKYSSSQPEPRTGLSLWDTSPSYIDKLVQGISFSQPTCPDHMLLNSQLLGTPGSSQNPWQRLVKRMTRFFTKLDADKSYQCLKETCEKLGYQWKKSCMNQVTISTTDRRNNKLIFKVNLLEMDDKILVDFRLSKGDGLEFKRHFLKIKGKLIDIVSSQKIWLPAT
As to conditions: at 0.1 µM.

Experiment [7] has as its target T2, Serine/threonine-protein kinase Chk1 (Homo sapiens). The conditions noted are these: at 1 µM.
Experiment [8] addresses Serine/threonine-protein kinase Chk2 (Homo sapiens) (UniProt O96017). The conditions noted are these: at 0.1 µM.
The target is the same in experiment [9]. As to conditions: at 1 µM.
Experiment [10] has as its target Death-associated protein kinase 1 (Homo sapiens) (UniProt P53355). The conditions noted are these: at 0.1 µM.
Experiment [11] shares this target. The conditions noted are these: at 1 µM.
The target in experiment [12] is T3, Serine/threonine-protein kinase DCLK2 (Homo sapiens) (UniProt Q8N568).
T3 sequence (whole entry): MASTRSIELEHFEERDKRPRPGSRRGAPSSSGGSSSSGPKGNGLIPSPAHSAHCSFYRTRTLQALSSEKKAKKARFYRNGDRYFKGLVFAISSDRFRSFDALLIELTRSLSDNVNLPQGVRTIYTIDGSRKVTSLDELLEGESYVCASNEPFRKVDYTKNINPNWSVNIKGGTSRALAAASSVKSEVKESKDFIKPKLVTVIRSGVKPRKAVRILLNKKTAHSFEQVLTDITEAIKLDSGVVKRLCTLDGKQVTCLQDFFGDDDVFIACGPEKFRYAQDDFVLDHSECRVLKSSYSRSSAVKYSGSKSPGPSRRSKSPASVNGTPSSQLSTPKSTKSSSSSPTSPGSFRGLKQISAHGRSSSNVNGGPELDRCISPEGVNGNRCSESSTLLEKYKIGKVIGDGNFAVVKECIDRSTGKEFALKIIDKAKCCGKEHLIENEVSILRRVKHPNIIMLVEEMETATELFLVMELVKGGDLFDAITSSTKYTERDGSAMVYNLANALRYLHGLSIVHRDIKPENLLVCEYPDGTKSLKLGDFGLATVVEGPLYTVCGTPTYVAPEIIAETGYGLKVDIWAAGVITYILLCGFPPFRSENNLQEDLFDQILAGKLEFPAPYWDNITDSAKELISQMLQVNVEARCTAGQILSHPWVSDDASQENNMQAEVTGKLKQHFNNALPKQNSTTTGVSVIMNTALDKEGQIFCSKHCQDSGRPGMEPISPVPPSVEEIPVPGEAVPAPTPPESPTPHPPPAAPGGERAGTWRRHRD
The conditions noted are these: at 0.1 µM.

Experiment [13] concerns the target T3, Serine/threonine-protein kinase DCLK2 (Homo sapiens). As to conditions: at 1 µM.
For experiment [14], the target named is MAP kinase-activated protein kinase 2 (Homo sapiens) (UniProt P49137). The conditions noted are these: at 0.1 µM.
Sequence of MAP kinase-activated protein kinase 2 (Homo sapiens) (P49137 whole entry, looked up): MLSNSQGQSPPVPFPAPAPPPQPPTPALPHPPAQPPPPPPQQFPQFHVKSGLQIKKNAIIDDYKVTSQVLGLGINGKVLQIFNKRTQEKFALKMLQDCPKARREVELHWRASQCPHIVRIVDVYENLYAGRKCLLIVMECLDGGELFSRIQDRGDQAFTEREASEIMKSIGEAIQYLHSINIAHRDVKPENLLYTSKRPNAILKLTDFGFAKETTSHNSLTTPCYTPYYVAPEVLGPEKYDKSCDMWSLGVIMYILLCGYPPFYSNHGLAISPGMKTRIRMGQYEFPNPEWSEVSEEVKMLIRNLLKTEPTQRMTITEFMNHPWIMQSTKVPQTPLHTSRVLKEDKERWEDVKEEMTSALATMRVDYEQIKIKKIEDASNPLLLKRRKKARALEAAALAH
Experiment [15] has the same target. As to conditions: at 1 µM.
The target in experiment [16] is MAP kinase-activated protein kinase 3 (Homo sapiens) (UniProt Q16644). The conditions noted are these: at 0.1 µM.
Sequence of MAP kinase-activated protein kinase 3 (Homo sapiens) (Q16644 whole entry, looked up): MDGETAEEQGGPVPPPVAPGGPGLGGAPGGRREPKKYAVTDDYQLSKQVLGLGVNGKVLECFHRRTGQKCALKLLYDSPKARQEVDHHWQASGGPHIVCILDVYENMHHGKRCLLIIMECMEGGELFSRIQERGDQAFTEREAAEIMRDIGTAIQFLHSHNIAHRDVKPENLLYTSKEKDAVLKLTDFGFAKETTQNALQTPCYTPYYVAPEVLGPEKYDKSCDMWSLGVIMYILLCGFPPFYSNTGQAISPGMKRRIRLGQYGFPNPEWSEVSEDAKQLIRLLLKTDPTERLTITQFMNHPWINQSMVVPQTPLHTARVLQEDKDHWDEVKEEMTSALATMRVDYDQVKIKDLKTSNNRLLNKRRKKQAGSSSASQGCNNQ
For experiment [17] the target is unchanged. The conditions noted are these: at 1 µM.
Experiment [18] deals with Serine/threonine-protein kinase MARK1 (Homo sapiens) (UniProt Q9P0L2). The conditions noted are these: at 0.1 µM.
Sequence of Serine/threonine-protein kinase MARK1 (Homo sapiens) (Q9P0L2 whole entry, looked up): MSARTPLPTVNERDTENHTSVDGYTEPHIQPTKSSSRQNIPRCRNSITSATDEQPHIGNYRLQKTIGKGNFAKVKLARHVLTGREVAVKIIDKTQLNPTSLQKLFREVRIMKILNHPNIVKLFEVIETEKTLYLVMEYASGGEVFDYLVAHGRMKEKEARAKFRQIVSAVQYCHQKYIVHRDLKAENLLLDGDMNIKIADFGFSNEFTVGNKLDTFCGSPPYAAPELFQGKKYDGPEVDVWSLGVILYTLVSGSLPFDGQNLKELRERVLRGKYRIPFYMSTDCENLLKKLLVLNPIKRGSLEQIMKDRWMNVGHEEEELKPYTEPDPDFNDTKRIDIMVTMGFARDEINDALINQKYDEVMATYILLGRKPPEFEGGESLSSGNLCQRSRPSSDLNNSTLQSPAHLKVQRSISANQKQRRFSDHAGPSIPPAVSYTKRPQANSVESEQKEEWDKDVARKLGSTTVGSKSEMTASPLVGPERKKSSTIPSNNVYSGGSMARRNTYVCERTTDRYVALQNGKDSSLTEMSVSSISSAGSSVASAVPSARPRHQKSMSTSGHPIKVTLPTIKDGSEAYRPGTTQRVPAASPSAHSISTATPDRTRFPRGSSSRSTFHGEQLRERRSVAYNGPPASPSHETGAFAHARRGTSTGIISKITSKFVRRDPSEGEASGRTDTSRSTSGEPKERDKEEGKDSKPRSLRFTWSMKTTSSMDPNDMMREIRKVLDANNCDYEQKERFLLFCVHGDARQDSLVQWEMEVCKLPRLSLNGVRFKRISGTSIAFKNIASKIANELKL
Experiment [19] has the same target. As to conditions: at 1 µM.
Experiment [20] has as its target MAP/microtubule affinity-regulating kinase 3 (Homo sapiens) (UniProt P27448). The conditions noted are these: at 0.1 µM.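 Further: mean percent inhibition of MARK3 kinase activity, measured within the GSK PKIS screening panel.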

Each structure is given as a SMILES string.

Sequence of Death-associated protein kinase 1 (Homo sapiens) (P53355 whole entry, looked up): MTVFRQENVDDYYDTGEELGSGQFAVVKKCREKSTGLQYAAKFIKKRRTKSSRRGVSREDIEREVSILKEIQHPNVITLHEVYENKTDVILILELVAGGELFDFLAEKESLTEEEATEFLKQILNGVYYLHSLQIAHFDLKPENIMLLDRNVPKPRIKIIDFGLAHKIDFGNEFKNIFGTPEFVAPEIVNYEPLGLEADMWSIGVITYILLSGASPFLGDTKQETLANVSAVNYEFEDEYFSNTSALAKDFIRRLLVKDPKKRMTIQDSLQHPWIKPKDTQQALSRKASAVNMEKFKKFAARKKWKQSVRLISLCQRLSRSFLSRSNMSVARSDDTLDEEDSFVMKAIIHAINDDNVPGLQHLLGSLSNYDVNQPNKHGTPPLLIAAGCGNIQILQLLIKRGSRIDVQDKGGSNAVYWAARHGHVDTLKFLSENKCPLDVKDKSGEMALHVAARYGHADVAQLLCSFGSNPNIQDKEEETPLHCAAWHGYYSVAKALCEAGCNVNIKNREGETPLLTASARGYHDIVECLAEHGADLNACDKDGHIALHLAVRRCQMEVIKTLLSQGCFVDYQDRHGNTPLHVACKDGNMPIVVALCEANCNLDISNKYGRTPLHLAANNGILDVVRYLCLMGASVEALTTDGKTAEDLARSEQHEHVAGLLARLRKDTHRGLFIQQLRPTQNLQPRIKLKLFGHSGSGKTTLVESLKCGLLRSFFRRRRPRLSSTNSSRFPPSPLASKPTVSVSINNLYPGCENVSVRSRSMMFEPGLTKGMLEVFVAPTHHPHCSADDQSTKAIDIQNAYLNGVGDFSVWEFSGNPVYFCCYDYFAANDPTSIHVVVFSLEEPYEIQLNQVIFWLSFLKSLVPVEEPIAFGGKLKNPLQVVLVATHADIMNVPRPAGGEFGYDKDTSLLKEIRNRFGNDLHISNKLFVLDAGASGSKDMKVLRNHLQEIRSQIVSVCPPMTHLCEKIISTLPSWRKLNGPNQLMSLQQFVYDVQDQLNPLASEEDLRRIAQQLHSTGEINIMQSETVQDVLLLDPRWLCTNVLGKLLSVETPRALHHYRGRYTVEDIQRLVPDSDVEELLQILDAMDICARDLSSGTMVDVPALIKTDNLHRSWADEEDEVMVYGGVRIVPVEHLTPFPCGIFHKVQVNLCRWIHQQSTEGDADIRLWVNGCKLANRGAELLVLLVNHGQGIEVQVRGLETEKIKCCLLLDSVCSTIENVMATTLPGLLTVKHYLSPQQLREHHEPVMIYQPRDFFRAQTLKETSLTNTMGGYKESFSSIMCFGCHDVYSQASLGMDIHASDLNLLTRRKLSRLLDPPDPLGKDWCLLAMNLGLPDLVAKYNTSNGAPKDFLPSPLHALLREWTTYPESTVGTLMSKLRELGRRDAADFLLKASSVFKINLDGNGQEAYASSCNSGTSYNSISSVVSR
Sequence of MAP/microtubule affinity-regulating kinase 3 (Homo sapiens) (P27448 whole entry, looked up): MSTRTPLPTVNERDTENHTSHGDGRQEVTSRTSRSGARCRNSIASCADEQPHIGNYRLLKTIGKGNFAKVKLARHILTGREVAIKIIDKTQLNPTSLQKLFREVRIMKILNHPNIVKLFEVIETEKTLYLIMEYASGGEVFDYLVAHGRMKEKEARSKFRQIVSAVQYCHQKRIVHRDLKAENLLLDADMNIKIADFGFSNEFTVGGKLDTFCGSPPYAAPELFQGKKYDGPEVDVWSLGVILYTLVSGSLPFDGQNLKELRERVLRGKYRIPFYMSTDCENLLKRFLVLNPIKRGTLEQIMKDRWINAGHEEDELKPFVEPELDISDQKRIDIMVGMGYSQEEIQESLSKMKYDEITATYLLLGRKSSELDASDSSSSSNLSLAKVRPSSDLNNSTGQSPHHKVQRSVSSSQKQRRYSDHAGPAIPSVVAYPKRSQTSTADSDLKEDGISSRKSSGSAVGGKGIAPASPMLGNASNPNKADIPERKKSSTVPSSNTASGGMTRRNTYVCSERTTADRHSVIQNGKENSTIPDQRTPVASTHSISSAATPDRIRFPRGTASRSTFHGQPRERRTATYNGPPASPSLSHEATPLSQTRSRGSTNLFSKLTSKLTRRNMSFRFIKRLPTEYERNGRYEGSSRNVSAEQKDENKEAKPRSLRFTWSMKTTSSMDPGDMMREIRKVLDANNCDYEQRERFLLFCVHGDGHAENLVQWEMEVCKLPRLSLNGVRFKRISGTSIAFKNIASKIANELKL
Sequence of Calcium/calmodulin-dependent protein kinase type II subunit alpha (Homo sapiens) (Q9UQM7 whole entry): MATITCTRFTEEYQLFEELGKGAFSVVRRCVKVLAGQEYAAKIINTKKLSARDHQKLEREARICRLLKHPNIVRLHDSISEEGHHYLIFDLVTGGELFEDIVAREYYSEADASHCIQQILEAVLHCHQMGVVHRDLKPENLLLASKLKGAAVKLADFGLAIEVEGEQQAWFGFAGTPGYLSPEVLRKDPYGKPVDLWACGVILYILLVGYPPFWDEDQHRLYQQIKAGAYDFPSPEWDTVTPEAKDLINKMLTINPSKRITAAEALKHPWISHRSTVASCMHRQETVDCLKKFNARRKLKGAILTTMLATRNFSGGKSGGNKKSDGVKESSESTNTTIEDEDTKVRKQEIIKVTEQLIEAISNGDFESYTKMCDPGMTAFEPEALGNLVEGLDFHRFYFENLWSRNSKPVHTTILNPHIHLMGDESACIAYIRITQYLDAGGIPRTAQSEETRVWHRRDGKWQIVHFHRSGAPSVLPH

On to `Cc1nc(-c2ccccc2)n2nc(NCCCN3CCOCC3)ncc12`, for which the inhibition in [1] stood at 3.41%; in experiment [2] it was 2.22%; in experiment [3], 3.36%; in [4] it was 0.88%; in [5], 2.05%; in [6], 1.78%. Also, the inhibition is 3.88% in experiment [7]; 2.24% in [8]; 4.72% in [9]; 3.5% in [10]; 1.62% in experiment [11]; -0.46% in [12]. Further, the inhibition in experiment [13] was found to be 1.45%; in experiment [14] it was 1.25%; in experiment [15], 2.01%; in experiment [16], 1.51%; in experiment [17], 1.12%; in [18] it was 0.92%. In addition, the inhibition turned out to be 3% in experiment [19] and 0.93% in experiment [20].

For `Nc1ccc(C#Cc2cncnc2Nc2ccc(OCc3cccc(F)c3)c(Cl)c2)cc1`, the inhibition in experiment [1] was -1.06%; in experiment [2], 0.73%; in [3] it was 0.72%; in experiment [4], 1.79%; in [5] it was -0.16%; in [6], 0.65%. Besides, the inhibition in experiment [7] was 0.62%; in experiment [8], 1.8%; in [9], 0.63%; in experiment [10], 4.63%; in [11] it was 1.54%; in experiment [12], -0.36%. Besides, the inhibition in [13] was -0.03%; in [14], 2.17%; in [15], 0.48%; in experiment [16], 4.18%; in experiment [17] it was 4.4%; in experiment [18], 2.19%. For the same compound, the inhibition in experiment [19] came out at 3.58%; in experiment [20], 2.93%.

Consider `CN(C)C(=O)O[C@@H]1CN[C@@H](C#Cc2cc3ncnc(Nc4ccc(OCc5cccc(F)c5)c(Cl)c4)c3s2)C1`, for which the inhibition in [1] was 1.65%; in [2] it was 1.47%; in experiment [3] it was 2.72%; in experiment [4], 0.93%; in [5], 0.99%; in experiment [6], -0.23%. The inhibition worked out at 0.16% in experiment [7]; 0.47% in experiment [8]; 1.66% in experiment [9]; 0.93% in [10]; 1.85% in experiment [11]; 1.22% in [12]. For the same compound, the inhibition in experiment [13] was 0.53%; in [14], -2.43%; in [15], -0.13%; in [16] it was 2.61%; in experiment [17], 3.12%; in [18] it was 0.76%. In addition, the inhibition in experiment [19] was found to be 0.76%; in experiment [20], 2.16%.

On to `O=C(Nc1ccc(Oc2ccc3[nH]c(NC(=O)c4ccco4)nc3c2)cc1)Nc1cc(C(F)(F)F)ccc1F`, for which the inhibition in experiment [1] was 2.09%; in experiment [2], 1.58%; in [3], 4.15%; in experiment [4], 2.98%; in experiment [5], 4.62%; in experiment [6], -0.34%. The inhibition in experiment [7] was -0.68%; in experiment [8] it was 0.12%; in experiment [9], 4.39%; in experiment [10], -1.4%; in [11], -1.29%; in experiment [12], -4.07%. The inhibition in experiment [13] was -5.38%; in experiment [14], -0.82%; in experiment [15], -1.43%; in [16], 2.85%; in experiment [17] it was 16.3%; in [18] it was -1.16%. The inhibition was 0.35% in experiment [19] and -0.52% in experiment [20].

`C[C@@H](Oc1cc(-n2cnc3ccc(OCC4CCN(C)CC4)cc32)sc1C(N)=O)c1ccccc1C(F)(F)F`: the inhibition in [1] is 14.2%; in experiment [2] it was 6.59%; in experiment [3], 49.9%; in experiment [4], -0.36%; in [5], 1.74%; in experiment [6], -1.68%. The inhibition in [7] was 0.33%; in experiment [8], -2%; in [9], -1.44%; in [10] it was -1.34%; in [11], 3.7%; in experiment [12], -1.44%. Moreover, the inhibition in [13] was 0.02%; in experiment [14], -1.73%; in experiment [15] it was -1.24%; in [16], -0.96%; in experiment [17], -1.6%; in experiment [18], 8.37%. In addition, the results for the inhibition in experiment [19] and in experiment [20] were 50.7% and 6.29%, respectively.

Regarding `Nc1nccc(-c2c(-c3ccc(F)cc3)ncn2CCCN2CCOCC2)n1`, the inhibition in experiment [1] was 2.46%; in [2], 1.96%; in experiment [3], 2.44%; in [4] it was 0.27%; in experiment [5], -0.08%; in experiment [6], 3.25%. For the same compound, the inhibition in experiment [7] was determined as 5.25%; in experiment [8], 1.76%; in [9], 4.69%; in experiment [10], 5.49%; in [11] it was 5.9%; in experiment [12], 2.38%. For the same compound, the inhibition in experiment [13] is -0.25%; in experiment [14], 2.78%; in [15] it was 2.33%; in experiment [16], 9.94%; in [17], 23.5%; in experiment [18], 3.81%. For the same compound, the inhibition in experiment [19] stood at 6.99%; in experiment [20], 2.18%.
